Most compounds without a hit are left out; they make up all but 6.6% or so of the library.
KB-3-1 cytotox – KB-3-1 parental cell cytotoxicity. AID 1347075. Potency, µM (doses to about 46.1 µM), most hits filed as cytotoxic. actives 1.4% (n = 400,000). KB-3-1 viability, CellTiter-Glo ATP luminescence, 72 h; further: on the % scale 0 is the no-effect control and ±100 the full control effect; nearly all actives have a fitted effect of over 60% in size
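KB-3-1 cells, DMEM (no phenol red) + 10% FBS; compound by pin transfer, 72 h, 37 °C. Readout: CellTiter-Glo luminescence after 10 min. Data normalized, curve-fitted.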
SW480 rerep – induces DNA re-replication in SW480 colon adenocarcinoma cells | SW480 DNA re-replication, Hoechst DNA content imaging, 48 h | Potency, µM (highest dose often 46.1 µM), inactives show top-dose re-replication activation, usual class: activators | actives 1.8% (n = 340,000) | AID 624297; further: % of control where 0% means no effect; nearly all actives have a fitted effect of over 55% in size
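Treated cells incubate 48 hr (37 C, 5% CO2), are stained 40 min with Hoechst, and nuclear fluorescence is enumerated; a rise in nuclei with high DNA signal marks re-replication.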
MCF10A rerep – inducers of DNA re-replication in MCF 10A breast cells | actives 2.9% (n = 350,000) | MCF 10A DNA re-replication, Hoechst nuclear intensity, 48 h | Potency, µM (doses to about 46.1 µM), for the others: at the highest dose activity, positive = re-replication, most hits filed as activators | AID 624296; further: % of control where 0% means no effect; nearly all actives have a fitted effect of over 50% in size
RGS4 inhibitor – inhibitors of human regulator of G protein signaling 4; P49798; Transcreener GDP fluorescence polarization, RGS4-accelerated GTP hydrolysis; AID 504845; Potency, µM (series often up to 114 µM), without a hit: at the top dose activity change, negative = inhibition, actives largely listed as inhibitors; actives 0.039% (n = 390,000); further: on the % scale 0 is the no-effect control and ±100 the full control effect; nearly all actives have a fitted effect of over 75% in size
Target sequence (P49798 whole entry, looked up): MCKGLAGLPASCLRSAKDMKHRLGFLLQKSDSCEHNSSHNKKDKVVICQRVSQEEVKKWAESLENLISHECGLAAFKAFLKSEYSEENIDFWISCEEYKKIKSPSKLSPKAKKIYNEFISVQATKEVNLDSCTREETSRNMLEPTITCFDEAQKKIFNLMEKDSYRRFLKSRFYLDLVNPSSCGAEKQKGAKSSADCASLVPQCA
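MLSMR compounds (23 nl, pin-transferred) preincubated 10 min at room temperature with a 500nM (2x) first reagent, then RGS4 at 900nM (2x) plus Transcreener GDP mix added; fluorescence polarization (620/688 nm) read before and after 90 min at 30 °C.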
KB-V1 cytotox – KB-V1 MDR subline cytotoxicity; Potency, µM (highest dose often 46.1 µM), actives largely listed as cytotoxic; actives 3.4% (n = 400,000); KB-V1 MDR cells viability, CellTiter-Glo, 72 h; AID 1347076; further: on the % scale 0 is the no-effect control and ±100 the full control effect; nearly all actives have a fitted effect of over 60% in size
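Drug-selected KB-V1 cells, grown in DMEM lacking phenol red with 10% FBS, receive compound titrations; after three days at 37 degrees C, surviving cell ATP is quantified by CellTiter-Glo luminescence and responses normalized and curve-fitted.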
TSG101-PTAP inh – blocks PTAP/TSG101 interaction to inhibit HIV-1 budding | Q99816 | Fluorescence polarization, FITC-PTAP peptide / Tsg101 binding | Potency, µM (highest dose often 115 µM), for the others: at the top dose activity change, negative = inhibition, most hits filed as inhibitors | 340,000 tested, under 10 active | AID 493005; active means well fitted inhibition curve with a large enough effect in the main read-out, with a control signal flat, not every such curve was filed as active; inconclusive means small, poorly fitted or top-dose-only effect, or effect the other way, or a change in a side signal; inactive means no such curve, though single readings can be large or run the other way; further: % of control where 0% means no effect
Target sequence (Q99816 whole entry, looked up): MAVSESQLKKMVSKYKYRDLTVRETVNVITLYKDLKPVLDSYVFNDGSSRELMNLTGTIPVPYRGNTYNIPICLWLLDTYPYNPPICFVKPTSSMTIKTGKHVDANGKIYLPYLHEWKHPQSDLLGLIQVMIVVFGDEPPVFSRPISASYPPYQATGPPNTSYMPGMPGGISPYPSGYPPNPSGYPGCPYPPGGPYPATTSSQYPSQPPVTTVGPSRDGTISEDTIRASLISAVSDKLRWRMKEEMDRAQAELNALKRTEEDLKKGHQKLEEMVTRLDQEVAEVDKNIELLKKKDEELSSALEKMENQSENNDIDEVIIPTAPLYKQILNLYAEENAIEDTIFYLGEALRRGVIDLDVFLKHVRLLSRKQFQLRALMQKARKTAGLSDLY
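Compounds were pin-transferred onto Tsg101 binding domain (10 uM final) in HEPES pH 7.5 buffer, then FITC-PTAP peptide was added at 50 nM final. After 20 min at RT, polarization reported peptide displacement across a qHTS concentration series.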
Active calls of the source: *; i = inactive; ? = inconclusive; nt = no result shown; ! = a repeat was not active; [ ] = another dose, or the depositor's remark. Unless noted, the call rests on the fitted dose curve; in most records, active means well fitted curve in the direction sought with a large enough effect; inconclusive means small, poorly fitted or top-dose-only effect, or another doubt; inactive means no such curve, though single readings can be large; an effect the other way counts as inactive or inconclusive. Potency means the concentration at half of the fitted maximal effect.

SMILES	KB-3-1 cytotox	SW480 rerep	MCF10A rerep	RGS4 inhibitor	KB-V1 cytotox	TSG101-PTAP inh
Cc1nc(C)c(-c2csc(Nc3ccc(N)cc3)n2)s1	i	1.2%	26.8%	?	i	-1.1%
O=C(C[n+]1cccc2cc(Cl)ccc21)c1ccc2ccccc2c1	?	nt	nt	nt	i	nt
COc1ccc(/C=N/NC(=O)c2[nH]c3ccc(Cl)cc3c2-c2ccccc2)c(C(=O)O)c1OC	i	12.6%	?	-19.6%	i	-2.3%
COc1cccc(/C=N/NC(=O)C(=O)N2CCCCCC2)c1O	i	?	9.1%	1.9%	i	-2.1%
NC(=O)c1c(NC(=O)C2COc3ccccc3O2)sc2c1CCN(Cc1ccccc1)C2 (configuration not stated)	?	?	23.1µM*	-5.8%	?	?
O=Cc1cc2c(cc1[B-](F)(F)F)OCO2	i	16.4µM*	-52.3%	4.6%	i	-0.4%
S=C(c1ccc2c(c1)OCO2)N1CCN(c2cccc(Cl)c2)CC1	4.11µM*	5.17µM*	1.46µM*	-34.4%	?	-2.1%
Cc1ccc(C(C)C)c(OCCNC(=O)c2cncc(Br)c2)c1	i	2.5%	?	-2.2%	?	-3.3%
O=C1CC(c2ccccc2)Cc2[nH]c(=O)c(-c3nc(-c4ccc(Cl)cc4)cs3)cc21 (configuration not stated)	nt	nt	nt	1.3%	nt	nt
CCC(=O)Nc1ccc(S(=O)(=O)Nc2cccc(C)c2)cc1OC	?	6.5%	?	8.8%	18.4µM*	0.0%
COc1ccc(CCN2C(=O)C(Oc3ccccc3C)C2c2ccc3c(c2)OCO3)cc1 (configuration not stated)	i	3.7%	?	8.8%	10.3µM*	-1.0%
Cc1cccc(N2CCN(C(=S)c3ccc4c(c3)OCO4)CC2)c1	10.3µM*	6.51µM*	1.3µM*	?	i	-6.6%
C=C1CCN(C(CC(C)C)C(=O)NN2CCOCC2)S(=O)(=O)c2ccccc21 (configuration not stated)	nt	nt	nt	-15.9%	nt	nt
COc1ccc(C=NNC(=S)NC23CC4CC(CC(C4)C2)C3)cc1OC	?	?	9.2µM*	-18.8%	2.91µM*	0.1%
O=C1C(C2=NC(c3ccccn3)C3C(=O)N(c4ccc(OC(F)(F)F)cc4)C(=O)C23)=C(O)c2ccccc21 (configuration not stated)	4.61µM*	-7.7%	?	-5.0%	i	-4.2%
Cc1ccccc1OCC(=O)Nc1sc2c(c1C#N)CC(C)(C)NC2(C)C	i	?	20.6µM*	-21.3%	i	-4.3%
COc1ccc(N2CCN(C(c3cccs3)C(C)NS(=O)(=O)c3ccccc3)CC2)cc1 (configuration not stated)	20.6µM*	-4.2%	?	-33.7%	?	0.4%
CCCCCCCCN1[C@@H](CC(=O)O)c2ccc(/C=C/C(=O)O)cc2S1(=O)=O	i	nt	nt	nt	i	nt
COc1ccccc1OCC(=O)NNC(=O)Nc1ccc(Cl)cc1	18.4µM*	18.4µM*	23.1µM*	-0.5%	10.3µM*	-2.8%
Clc1ccccc1Nc1nnc(-c2ccncc2)s1	?	-7.2%	-7.0%	-4.9%	9.2µM*	0.0%
CCn1c2ccccc2c2n[nH]c(=S)nc21	?	-34.3%	-1.8%	-32.7%	6.51µM*	-6.3%
CCOC(=O)C(NC(=O)c1ccc(OC)cc1)(OCC1(CC)COC1)C(F)(F)F (configuration not stated)	i	-0.5%[9.22 µM]	-1.8%	-12.9%	i	-4.1%
Cc1ccc(Cl)cc1NC(=O)COC(=O)c1ccccc1O	i	-3.7%	-2.6%	0.0%[56.9 µM]	i	-12.3%
COc1ccc(S(=O)(=O)NCCc2csc3nc(-c4cccc(C)c4)nn23)cc1F	nt	nt	nt	19.7%	nt	nt
COc1ccc(-c2cc(=O)c3c(C)cc(O)cc3o2)cc1	i	1.4%	-4.1%	?	2.59µM*	-1.7%
SMILES	KB-3-1 cytotox	SW480 rerep	MCF10A rerep	RGS4 inhibitor	KB-V1 cytotox	TSG101-PTAP inh
Cc1cccc(C(=O)N=c2c(C#N)cc3c(=O)n4cccc(C)c4nc3n2Cc2ccco2)c1	?	23.1µM*	18.4µM*	?	i	-5.7%
CCOc1ccccc1OCCn1ncc2ccc(OC)c(OC)c2c1=O	i	-11.7%	0.1%	21.1%	i	-1.5%
Cc1oc(-c2ccccc2F)nc1CSCC(=O)NCc1ccccc1	i	nt	nt	-0.1%	i	nt
Cc1cc(=O)n2[nH]c(C(F)(F)F)c(-c3ccccc3)c2n1	i	1.3%	-0.5%	21.5%	i	-2.9%
CCOC(=O)c1c(NC(=O)CSc2nnc(Cc3ccccc3)o2)sc(C(C)=O)c1C	i	-3.6%	11.0%	0.2%	18.4µM*	3.7%
CCC1CC=CC2C1C(=O)N(Cc1ccccc1)C2c1cccc([N+](=O)[O-])c1 (configuration not stated)	nt	nt	nt	-5.8%	nt	nt
COc1ccc(Cl)cc1NC(=O)Cn1cc(C(=O)c2ccncc2)c(=O)c2cc(C)ccc21	nt	nt	nt	4.0%	nt	nt
Cc1cccc(Nc2cc(C)c3c(O)cccc3n2)c1C	?	20.6µM*	?	-40.5%	i	-2.9%
Cc1cccc(N2CCN(C(=O)CN3C(=O)COc4ccc(S(=O)(=O)N5CCCCCC5)cc43)CC2)c1C	i	nt	nt	3.7%	i	nt
C/C(=N/NC(N)=S)c1cc2ccc(O)cc2oc1=O	i	?	18.4µM*	-45.5%	i	15.6%
CC1CCN(c2ccccc2NC(=S)NC(=O)c2cccs2)CC1	i	-1.8%[9.22 µM]	10µM*	5.1%	i	-0.8%
CCCCOc1ccc(CC(=O)N(C)OC)cc1	i	nt	nt	nt	i	nt
COCOCCn1cc(CN2CCS(=O)(=O)N(Cc3ccc(-c4ccc(C)cc4)cc3)C(C)C2=O)nn1 (configuration not stated)	i	nt	nt	nt	i	nt
CCCn1c(=O)c2sccc2n2c(CCCC(=O)N3CCN(c4ccccc4OC)CC3)nnc12	nt	nt	nt	2.6%	nt	nt
CC1CN(C(=O)/C=C/c2ccc([N+](=O)[O-])s2)CC(C)O1 (configuration not stated)	?	8.2µM*	?	12.1%	8.2µM*	2.8%
Cc1ccccc1NC(=O)CSc1nnc(-c2ccccc2)n1-c1ccccc1	i	5.9%	-0.4%	-21.2%	?	-3.0%
CCCC[C@H]1CCCO[C@@](C(=O)NCc2ccc(C)o2)(C(F)(F)F)C1	nt	nt	nt	-45.2%	nt	nt
CC(=O)NCCNC(=O)CCCn1c(=O)[nH]c2ccsc2c1=O	i	nt	nt	22.2%	i	nt
O=C(Nc1cccn(Cc2c(Cl)cccc2Cl)c1=O)c1ccc(Cl)cc1Cl	20.6µM*	23.8%	14.6%	3.5%	16.4µM*	1.0%
COc1cc(C2c3cc4c(cc3OC(N3CCOCC3)C2C)OCO4)cc(OC)c1OC(C)=O (configuration not stated)	?	?	?	-47.5%	?	-3.3%
COc1ccccc1-n1c(=O)oc2ccc(Cl)cc2c1=O	?	14.6%	6.51µM*	14.3%	?	-3.2%
